# Sampled rows, rich in hits. Any-hit rate of the full collection: about 2.3%.
# KKLEB tox: CF airway cell cytotoxicity counter-screen | KKLEB CF airway cells viability, ATPlite luminescence, overnight; hits give low values; cells stimulated with P. aeruginosa culture filtrate | activity change (cytotoxicity), % at 5 µM | hit rate 0.36% among 360,000 | AID 602141;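 active means corrected activity change at or below -50% at 5 µM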
# HIF-2a block: HIF-2a inhibition. 786-0 RCC cells HIF-2a reporter, luciferase luminescence, overnight. inhibition, % at 18.8 µM. hit rate 0.72% among 360,000;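 active means inhibition of the luminescence signal of 40% or more relative to plate controls, in a single-dose primary screen at 18.75 µM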
# TWEAK Fn14 block: inhibitors of TWEAK-Fn14 interaction signaling; TWEAK-stimulated Fn14 reporter cells, luciferase luminescence, 8 h; inhibition, % at 10 µM; hit rate 2% among 360,000; AID 1159606; in the data active means inhibition above about 50%
# LGR2 antag: inhibitors of bursicon-induced Drosophila LGR2 receptor cAMP signaling | HEK293 LGR2, CRE-luciferase, bursicon-stimulated, 4 h | inhibition, % at 9.99 µM | hit rate 0.35% among 380,000;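 active means drop in luminescence signal, shown as inhibition above about 50% in the replicate tests, limit read from the data, passing the limit was not always enough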;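 further: agonist challenge used bursicon conditioned medium at about half maximal strength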
# CF NFkB block: cystic fibrosis NF-kB activation inhibition; KKLEB NF-kB-GFP reporter, PAF-induced, GFP fluorescence overnight; inhibition, % at 5 µM; hit rate 0.86% among 360,000;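 active means at least 50% inhibition at 5 µM, scaled per plate between neutral and stimulator controls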;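 further: PAF is a Pseudomonas aeruginosa culture filtrate used as stimulus; plate controls were PAF-stimulated DMSO wells for no effect and unstimulated DMSO wells for full effect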
# iPSC survival up: enhancers of human iPSC single-cell survival; hiPSC single-cell survival, ATPlite luminescence; 100% = ROCK inhibitor wells, 0% = DMSO; survival enhancement, % at 20 µM; hit rate 0.044% among 360,000; AID 602274; in the data active means survival enhancement above about 18%;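 further: cells exposed to compounds for 16 hours before the ATP read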
# CF NFkB inh conf: CF NF-kB inhibition confirmation, single concentration; shares compounds with CF NFkB block; hit rate 64% among 1,300; inhibition, % at 5 µM; AID 602472; KKLEB CF airway cells, PAF-induced NF-kB-GFP fluorescence, overnight; in the data active means inhibition above about 40%;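 further: stimulus PAF is a Pseudomonas aeruginosa filtrate and not platelet activating factor; plate controls were DMSO wells with stimulus for no effect and unstimulated DMSO wells for full effect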
# Active calls of the source: *; / = no result given.
SMILES,KKLEB tox,HIF-2a block,TWEAK Fn14 block,LGR2 antag,CF NFkB block,iPSC survival up,CF NFkB inh conf
CC(C)C[C@H]1CNC(=S)N1C[C@H]1CCCN1C[C@H](Cc1ccccc1)N1C[C@H](Cc2ccc(O)cc2)N(CC2CCCCC2)C1=S,-22.5,-12.1,27.0,9.7,65.1*,-2.1,19.0
CC(C)n1c(SCC(=O)Nc2nc3ccccc3s2)nc2c1c(=O)n(C)c(=O)n2C,-13.7,6.0,-18.9,17.9,8.2,-1.9,/
CO[C@H]1CN(C)C(=O)c2cc(NC(C)=O)ccc2OC[C@H](C)N(Cc2cc(F)ccc2F)C[C@H]1C,/,/,/,-1.7,/,/,/
c1ccc2c(c1)Nc1ccncc1S2,-3.7,25.4,54.9*,/,52.4*,-0.4,77.4*
CC(=O)c1c(C)[nH]c(C(=O)COC(=O)CCCOc2ccccc2)c1C,2.5,6.0,11.0,3.2,-5.4,0.7,/
CC(C)(C)C(=O)Cn1ncc(N2CCOCC2)c(Cl)c1=O,-5.8,-29.4,1.0,-31.8,-2.5,0.3,/
Cc1cc(NC(=O)CSc2cn(CCNC(=O)c3ccccc3)c3ccccc23)no1,14.7,-20.0,32.1,/,-2.5,3.2,/
CN(C)CCNC(=O)c1cccc(-c2cnc3c(NC=O)cc(-c4ccc(F)cc4)cn23)c1,-4.9,22.6,-31.1,14.2,-9.1,-4.8,/
COc1ccc(NC(=O)Cn2ncn3nc(-c4ccc(OC)cc4)cc3c2=O)cc1,-33.2,-15.8,9.3,-18.1,54.0*,-0.6,54.8*
O=C(CC12CC3CC(CC(C3)C1)C2)Nc1nncs1,-5.0,18.9,-22.9,0.6,50.4*,0.0,60.8*
Cc1ccc(S(=O)(=O)N[C@H]2CC[C@@H](CC(=O)NCc3ccccc3F)O[C@@H]2CO)cc1,/,/,/,4.6,/,/,/
CCCn1c(-c2nonc2N)nc2ccccc21,-28.0,6.9,31.3,/,65.6*,7.8,61.1*
COc1ccc(NC(=O)c2cc3c(-c4ccc(OC)c(OC)c4)nn(C)c3s2)cc1OC,-20.8,-2.0,58.4*,/,86.9*,-1.8,61.6*
COc1ccc(Nc2cccccc2=O)cc1,10.5,-79.2,-8.8,/,16.7,-1.9,/
O=C(C[C@@H]1C[C@H]2c3cc(NC(=O)C4CCOCC4)ccc3O[C@H]2[C@@H](CO)O1)NCc1ccccn1,/,/,/,-0.9,/,/,/
CC(C)C(=O)Nc1ccc2c(c1)C(=O)N(C)[C@@H]1CC[C@@H](CC(=O)N[C@@H](C)c3ccccc3)O[C@@H]1CO2,/,/,/,-6.9,/,/,/
FC(F)Sc1ccc(NC(=S)NCC2CCCCC2)cc1,-39.1,-164.2,35.0,-2.4,50.0*,0.7,61.0*
O=C(NCc1nc(-c2ccc(C(F)(F)F)cc2)no1)Nc1cc(Cl)cc(Cl)c1,-30.2,-17.3,-15.1,35.9,54.6*,-0.4,49.6*
C[C@H]1CCCCO[C@H](CN(C)C)[C@@H](C)CN([C@@H](C)CO)C(=O)c2cc(NC(=O)c3ccncc3)ccc2O1,/,/,/,13.2,/,/,/
c1ccc(COc2cccc(-c3cc4nc(NCCOc5ccccc5)ccn4n3)c2)cc1,13.1,-40.0,27.1,-3.0,-25.1,-3.3,/
Cc1noc(C)c1S(=O)(=O)Nc1ccc2c(c1)C(=O)N([C@H](C)CO)C[C@H](C)[C@H](CN(C)C(=O)c1ccccc1)OCCCC[C@H](C)O2,/,/,/,-0.3,/,/,/
COC(=O)c1ccc2nc(-c3ccco3)c(Cc3ccccc3)n2c1,-8.5,-17.4,34.3,-10.7,53.9*,2.5,10.0
C/C=C/COC(=O)c1[nH]c2c(c1C)C(=O)CC(c1ccco1)C2 (stereo not drawn),-31.5,15.5,26.8,-12.7,61.9*,-1.8,84.6*
O=C(Oc1cc2oc(=O)cc(-c3ccccc3)c2cc1Cl)C1CCCCC1,-17.2,-3.9,20.6,/,64.4*,-1.3,87.4*
COc1ccc(C(=O)N2CCN(Cc3ccccc3)CC2)cc1[N+](=O)[O-],-0.7,3.0,-1.7,18.0,-5.5,0.4,/
SMILES,KKLEB tox,HIF-2a block,TWEAK Fn14 block,LGR2 antag,CF NFkB block,iPSC survival up,CF NFkB inh conf
CN1C(=O)c2cc(NC(=O)C3CCCCC3)ccc2OC[C@@H]2O[C@@H](CC(=O)NCCc3ccncc3)CC[C@H]21,/,/,/,4.7,/,/,/
COc1ccc(C(=O)Nc2ccc3c(c2)OC[C@@H](C)NC[C@H](C)[C@H](OC)CN(C)C3=O)cc1,/,/,/,-15.0,/,/,/
Cc1ccc(S(=O)(=O)N(C)C[C@H]2Oc3c(NS(=O)(=O)c4cn(C)cn4)cccc3C(=O)N([C@H](C)CO)C[C@@H]2C)cc1,/,/,/,-23.0,/,/,/
CC(=O)c1ccc(Sc2nnnn2-c2ccccc2)c([N+](=O)[O-])c1,-32.0,12.6,97.7*,75.6*,76.3*,-2.5,28.4
COc1ccc(C(=O)Nc2ccc(O)c3c(=O)cc(-c4cccc(Cl)c4)oc23)cc1,-33.2,-46.2,35.5,-2.0,50.3*,-1.0,1.5
O=C(NCC[C@@H]1CC[C@H](NC(=O)C2CC2)[C@H](CO)O1)Nc1ccc(C(F)(F)F)cc1,/,/,/,6.5,/,/,/
CCNC(=O)C[C@@H]1CC[C@H]2[C@H](COc3ccc(NC(=O)c4cccc(C(F)(F)F)c4)cc3C(=O)N2C)O1,/,/,/,-12.9,/,/,/
Oc1ccc(C[C@H]2CNC(=S)N2CC2CCCN2C[C@H](Cc2ccc(O)cc2)N2C[C@H](Cc3ccc(O)cc3)N(CC3CCCCCC3)C2=S)cc1 (stereo partly drawn),-14.1,-42.8,88.6*,10.1,62.0*,5.4,32.4
C[C@H]1CN([C@@H](C)CO)C(=O)c2cc(NC(=O)Cc3ccccc3)ccc2O[C@@H]1CN(C)Cc1ccc(-c2ccccc2)cc1,/,/,/,11.8,/,/,/
CC(C)(C)OC(=O)NCC(=O)Oc1cc2oc(=O)cc(-c3ccccc3)c2cc1Cl,1.0,13.5,80.3*,15.6,52.8*,0.0,90.4*
O=C1c2ccccc2C(=O)c2c1ccc(C(=O)N1CCCCC1)c2NCCO,-10.7,-0.6,15.2,/,10.5,-2.7,/

# Screens (PubChem)
